Laboratory results as given in PubChem BioAssay (NCI).
About 83,000 compounds went through this panel and 20% of them were active in at least one assay; those are over-represented in the sample as a whole.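 Step 1: grow cells in 96-well plates. Step 2: add test compound at a single concentration. Step 3: incubate 48 h. Step 4: record percent growth.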 The source made the active and inactive calls. Rule for the calls: active = growth percent below 10; inactive = the rest.

How the values were obtained:
Assay in all cases: NCI-60 one-dose screen, 48 h (100 = growth as untreated, 0 = no growth, -100 = all killed)
[1] = test system: SK-MEL-2 melanoma; details: 10 µM unless noted
[2] = test system: EKVX NSCLC; details: 10 µM
[3] = test system: SN12C renal; details: 10 µM unless noted
[4] = test system: UO-31 renal; details: 10 µM unless noted
[5] = test system: TK-10 renal; details: 10 µM unless noted
[6] = test system: ACHN renal; details: 10 µM unless noted
[7] = test system: CAKI-1 renal; details: 10 µM unless noted
[8] = test system: A498 renal; details: 10 µM unless noted
[9] = test system: CCRF-CEM leukemia; details: 10 µM
[10] = test system: MOLT-4 leukemia; details: 10 µM unless noted
[11] = test system: SR leukemia; details: 10 µM unless noted
[12] = test system: RPMI-8226 leukemia; details: 10 µM unless noted
[13] = test system: OVCAR-8 ovarian; details: 10 µM unless noted
[14] = test system: OVCAR-5 ovarian; details: 10 µM unless noted
[15] = test system: OVCAR-4 ovarian; details: 10 µM unless noted
[16] = test system: SK-OV-3 ovarian; details: 10 µM unless noted
[17] = test system: IGROV1 ovarian; details: 10 µM unless noted
[18] = test system: OVCAR-3 ovarian; details: 10 µM unless noted
[19] = test system: HS 578T breast; details: 10 µM unless noted
[20] = test system: NCI/ADR-RES ovarian; details: 10 µM unless noted

Measured: growth

c1ccc(C(=NNc2nc3ccccc3o2)c2ccccn2)nc1
active: [2] 8% | [4] 2.19% | [6] 8.01% | [7] 5.09% | [8] -27% | [9] 3.17% | [12] 6.05% | [20] -3.58%
inactive: [1] 37.7% | [3] 16.1% | [5] 41.8% | [10] 12.3% | [11] 11% | [13] 18.7% | [14] 37.5% | [15] 21.8% | [16] 13.8% | [17] 16.3% | [18] 16.5% | [19] 44.2%

NC(=O)c1c(Nc2ccccc2)nn2cc(-c3nc4ccccc4s3)c(N)nc12
inactive: [1] 100% | [2] 89.5% | [3] 95.5% | [4] 81.3% | [5] 124% | [6] 96.3% | [7] 86.2% | [8] 92.5% | [9] 99.2% | [10] 93.3% | [11] 82.8% | [12] 96.4% | [13] 102% | [14] 104% | [15] 97.1% | [16] 94.8% | [17] 93.3% | [18] 107% | [19] 93.3% | [20] 98.9%

CCCCCCCCc1ccc(OCCOCC[N+](C)(C)CC)cc1 (tested in a mixture with another compound)
inactive: [1] 11.5% | [2] 71% | [3] 21.5% | [4] 89.4% | [5] 96.1% | [6] 102% | [7] 98.8% | [8] 73.8% | [9] 28.7% | [10] 51.4% | [11] 37.7% | [13] 48.4% | [14] 76% | [15] 20.7% | [16] 78.5% | [17] 33.8% | [18] 20.6% | [19] 37.7% | [20] 107%
active: [12] 8.79%

CC(=O)OCC1O[C@@H](OC(C)=O)[C@@H](NC(=O)NS(=O)(=O)c2ccccc2)C(OC(C)=O)[C@@H]1OC(C)=O (stereo not given in full)
active: [1] -51.6%
inactive: [2] 96.4% | [3] 97.2% | [4] 90.9% | [5] 98.6% | [6] 104% | [7] 94.9% | [8] 71.9% | [9] 97% | [10] 98.6% | [11] 88.9% | [12] 107% | [13] 113% | [14] 108% | [15] 109% | [16] 113% | [17] 108% | [18] 110% | [19] 109% | [20] 113%

O=S(=O)(Cc1cccc2c(CS(=O)(=O)c3ccc(Cl)cc3)cccc12)c1ccc(Cl)cc1
inactive: [1] 98.8% | [2] 82.4% | [3] 98.6% | [4] 106% | [5] 113% | [6] 96.7% | [7] 73% | [8] 109% | [9] 90.7% | [10] 95.5% | [11] 94.7% | [12] 96.3% | [13] 71.1% | [14] 97.3% | [15] 100% | [16] 94.7% | [17] 91.4% | [18] 95.9% | [19] 70.8% | [20] 90%

Oc1ccccc1\C=N/N=C/C=C/c1ccccc1
inactive: [1] 92.7% | [2] 94.5% | [3] 88% | [4] 51.7% | [5] 130% | [6] 104% | [7] 96.7% | [8] 78% | [10] 55.3% | [11] 71.9% | [12] 107% | [13] 103% | [14] 112% | [15] 97.7% | [16] 87.9% | [17] 101% | [18] 96.3% | [19] 106% | [20] 102%
active: [9] 7.53%

COC(=O)c1ccc2[nH]c(O)c(C(=Nc3ccc(N(C)C(=O)CN4CCN(C)CC4)cc3)c3ccc(OC)cc3)c2c1
active: [7] 5.5% | [8] -16.6% | [9] 6.43% | [10] 2.57% | [11] -14.8% | [12] 7.14% | [16] 2.38% | [17] 6.44%
inactive: [1] 16.9% | [2] 45.7% | [3] 17% | [4] 14.3% | [5] 27.6% | [6] 14.9% | [13] 25.6% | [14] 38.4% | [15] 38.7% | [18] 30.4% | [19] 11.9% | [20] 101%

CCOC(=O)c1c2c(cn1Cc1ccccc1)-c1oncc1CC2
inactive: [1] 115% | [2] 91.3% | [3] 76.1% | [4] 48.7% | [5] 77.4% | [6] 94.1% | [7] 82.8% | [8] 50.5% | [9] 96% | [10] 100% | [11] 91.8% | [12] 100% | [13] 84.9% | [14] 88.3% | [15] 104% | [16] 109% | [17] 101% | [18] 103% | [19] 91.9% | [20] 98.3%

COc1nc(OC)nc(-c2cc(C(=O)c3ccc(Br)cc3)n3cc(C)cc(C)c23)n1
inactive: [1] 68.1% | [2] 68.1% | [3] 48% | [4] 71% | [5] 82.1% | [6] 18.5% | [7] 64.8% | [8] 71.3% | [9] 83.8% | [10] 96.6% | [11] 87% | [12] 76.4% | [13] 54.7% | [14] 102% | [15] 37.6% | [16] 53.9% | [17] 62.4% | [18] 34.5% | [19] 24.1% | [20] 58.7%

C#CCCCCCCC[C@@H]1OC(=O)[C@H]([C@@H](C)CC)NC(=O)[C@@H]([C@@H](C)CC)NC(=O)CC(=O)[C@@H]1C
inactive: [1] 107% | [2] 93.4% | [3] 94.9% | [4] 60.9% | [5] 141% | [6] 86.8% | [7] 69.8% | [8] 86.6% | [9] 93% | [10] 87.2% | [11] 91.2% | [12] 93.8% | [13] 99.8% | [14] 88% | [15] 99.3% | [16] 102% | [17] 89.1% | [18] 103% | [19] 84.6% | [20] 99.2%

O=C(/C=C/c1ccc(Br)cc1)c1ccccc1
active: [11] 4.53% | [12] 1.56%
inactive: [1] 103% | [2] 109% | [3] 91.6% | [4] 80.3% | [5] 64% | [6] 100% | [7] 101% | [8] 77.4% | [9] 81.6% | [10] 92.3% | [13] 91.9% | [14] 113% | [15] 96.3% | [16] 111% | [17] 87.3% | [18] 93.3% | [19] 100% | [20] 99.5%

CCC(CCCN1C(=O)c2ccccc2C1=O)Nc1cc(OC)cc2cccnc12 (stereo not given)
inactive: [1] 97.8% | [2] 97.2% | [3] 99.3% | [4] 94.8% | [5] 136% | [6] 103% | [7] 111% | [8] 84.3% | [9] 84.5% | [10] 73.8% | [11] 73.5% | [12] 102% | [13] 96.1% | [14] 89.6% | [15] 39.9% | [16] 107% | [18] 106% | [19] 84.5% | [20] 99.5%
active: [17] -7.61%

CC(=O)NNC(=O)c1sc(NC(C)=O)nc1C
inactive: [1] 35.3% | [2] 115% | [3] 99.4% | [4] 89.1% | [5] 95.2% | [6] 106% | [7] 115% | [8] 100% | [9] 88.1% | [10] 94.1% | [11] 87.4% | [12] 105% | [13] 95.6% | [14] 97% | [15] 122% | [16] 92.6% | [17] 23.4% | [18] 103% | [19] 74.9% | [20] 104%

COc1cc(OC)c2c(=O)cc(-c3ccccc3)oc2c1
active: [17] 7.82%
inactive: [1] 103% | [2] 103% | [3] 93% | [4] 70.2% | [5] 85.9% | [6] 103% | [7] 86.4% | [8] 77.1% | [9] 26.9% | [10] 80.4% | [11] 31.3% | [12] 77.6% | [13] 103% | [14] 93.7% | [15] 105% | [16] 105% | [18] 104% | [19] 113% | [20] 109%
